# Bioassay records as filed in PubChem.
# FAK blocker – blocks human focal adhesion kinase activity | Q05397 | biochemical FAK kinase activity assay | inhibition, %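 (tested at 7 µM)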 | 0.84% of 97,000 active; in the data active = inhibition above about 19%
# Target sequence (Q05397 whole entry, looked up): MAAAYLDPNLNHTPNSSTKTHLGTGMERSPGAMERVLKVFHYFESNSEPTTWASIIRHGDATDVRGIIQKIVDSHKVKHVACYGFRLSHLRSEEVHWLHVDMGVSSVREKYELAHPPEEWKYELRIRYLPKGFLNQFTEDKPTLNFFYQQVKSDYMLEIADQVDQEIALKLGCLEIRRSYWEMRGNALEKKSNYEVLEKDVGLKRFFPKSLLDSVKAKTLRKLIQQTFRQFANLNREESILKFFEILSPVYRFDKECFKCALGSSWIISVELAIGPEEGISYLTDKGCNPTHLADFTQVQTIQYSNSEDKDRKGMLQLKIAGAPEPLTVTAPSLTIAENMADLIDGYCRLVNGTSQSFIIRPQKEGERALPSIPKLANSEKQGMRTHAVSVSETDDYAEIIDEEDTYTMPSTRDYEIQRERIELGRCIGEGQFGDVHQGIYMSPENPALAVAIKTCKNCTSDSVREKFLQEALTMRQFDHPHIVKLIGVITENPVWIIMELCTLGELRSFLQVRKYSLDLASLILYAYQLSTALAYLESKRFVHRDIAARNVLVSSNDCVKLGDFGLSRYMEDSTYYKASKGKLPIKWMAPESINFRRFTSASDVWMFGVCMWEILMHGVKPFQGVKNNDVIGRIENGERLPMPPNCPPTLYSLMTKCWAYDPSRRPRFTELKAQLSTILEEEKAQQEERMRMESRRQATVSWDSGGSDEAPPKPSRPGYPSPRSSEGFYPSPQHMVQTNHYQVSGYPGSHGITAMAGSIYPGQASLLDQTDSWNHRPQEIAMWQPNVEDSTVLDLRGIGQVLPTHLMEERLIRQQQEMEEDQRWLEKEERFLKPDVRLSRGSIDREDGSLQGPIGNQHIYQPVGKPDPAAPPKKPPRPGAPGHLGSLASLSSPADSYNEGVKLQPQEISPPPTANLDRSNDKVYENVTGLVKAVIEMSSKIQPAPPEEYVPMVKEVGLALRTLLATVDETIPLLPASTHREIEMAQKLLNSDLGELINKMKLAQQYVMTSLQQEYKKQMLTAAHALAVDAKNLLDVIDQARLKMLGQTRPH
# ERb coact inh – blocks coactivator binding to human estrogen receptor beta. Q92731. TR-FRET ER-beta LBD / SRC1-Cy5 peptide binding; receptor agonist-loaded with 1 µM estradiol. inhibition, % at 25.6 µM. 1.3% of 86,000 active. AID 633;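 active = compounds whose percent inhibition of the receptor-coactivator binding signal exceeds about 50% in the single-dose screen, limit read from the data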
# ERa SRC1 inh – blocks coactivator binding to human estrogen receptor alpha | AID 629 | TR-FRET ER-alpha LBD / SRC-1 peptide, estradiol-bound | inhibition, % at 25.6 µM | P03372 | 1.7% of 86,000 active; in the data active = inhibition above about 50%
# Smad3 inh – blocks human Smad3 binding to FoxH1 peptide; P84022; TR-FRET Smad3/Dy647-FoxH1 peptide binding, europium anti-His; inhibition, % at 25 µM; 0.29% of 88,000 active; AID 630;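 active = compounds that reduce the energy-transfer binding signal between the protein and its labelled peptide by more than half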
# ERa coact pot – enhances coactivator binding to human estrogen receptor alpha; TR-FRET ERalpha-LBD/SRC-Cy5 coactivator binding, 2 h; 100 = basal binding, no effect; coactivator binding (% of control), % at 25.6 µM; 1.3% of 86,000 active; in the data active = activity above about 200%;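 also: binding measured in presence of low estradiol as agonist stimulus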
# A number is an active result; - = inactive; . = not tested or not shown; [ ] = remark or other dose. Only some compounds are listed: those with a hit (about 3.3% of all), similar ones and a draw of the others.
SMILES,FAK blocker,ERb coact inh,ERa SRC1 inh,Smad3 inh,ERa coact pot
COC(=O)/C=c1/s/c(=C(/C#N)C(=O)N2CCCCC2)n(-c2ccccc2)c1=O,.,-,-,-,-
O=[N+]([O-])c1ccc(NN=C2c3ccccc3Cc3ccccc32)c([N+](=O)[O-])c1,.,.,.,-,.
CCC(C)C(NC(=O)C(N)CC(C)C)C(=O)NC(CCC(=O)OCc1ccccc1)C(N)=O (stereo not given),-,-,-,-,211
CCn1c(=N)c(C(N)=O)cc2c(=O)n3cccc(C)c3nc21,-,-,50,-,-
O=C(CN1C(=O)c2ccccc2C1=O)[C@@H](O)CN1C(=O)c2ccccc2C1=O,.,.,.,-,.
COc1ccc(OC)c(NC(=O)C2CCN(c3cc(-c4ccccc4)nc4ncnn34)CC2)c1,-,56[fluorescence artefact?],-,-,-
c1ccc(-c2noc(-c3ccc4c(c3)OCO4)n2)nc1,.,56.7,61.6[fluorescence artefact?],-,-
CCCCc1nc(SCC(=O)Nc2cc(C)on2)n[nH]1,-,98[fluorescence artefact?],-,-,-
CC1(C)CC(=O)C=C(NC2CCCCCCC2)C1,-,-,95.3[fluorescence artefact?],-,-
CC1(C)C(=O)Nc2ccccc2N1C(=O)COc1ccc(S(=O)(=O)N2CCOCC2)cc1Cl,-,87.9[fluorescence artefact?],85.1[fluorescence artefact?],-,-
CCOC(=O)c1c(C)[nH]c(C)c1C(=O)CSc1nnc(-c2cc(OC)c(OC)c(OC)c2)o1,-,-,-,-,313
COc1cc(C(=O)Nc2cccc(-c3nc4cc(C)ccc4o3)c2C)cc(OC)c1OC,-,-,-,-,-
CCOC(=O)c1csc(NC(=O)CSc2nnnn2-c2cccc(OC)c2)n1,-,-,-,-,-
COc1ccccc1C(=O)N1CCN(c2ccccn2)CC1,-,-,-,-,-
CCOC(=O)c1sc(NC(=O)CSc2nc3c(c(-c4ccc(OC)cc4)c2C#N)CCCC3)c(C#N)c1C,-,-,-,-,-
O=C1C2[C@@H](c3ccccc3)N[C@@H](c3ccccc3)C1[C@@H](c1ccccc1)N[C@H]2c1ccccc1,.,.,.,-,.
Cc1ccc(CCN2CC(C(=O)NCCCN3CCCCCC3)CC2=O)cc1 (stereo not given),-,58[fluorescence artefact?],-,66,917[fluorescence artefact?]
N#CC(C(=O)O)=C1CCCC1,-,-,-,-,-
CC1(C)C(=O)Nc2ccccc2N1C(=O)COc1ncnc2c(Cl)cc(Cl)cc12,-,-,-,-,-
CC(=O)c1c(C)[nH]c(C(=O)COc2ccc(C#N)cc2)c1C,-,-,63,-,-
CCCC(=Nc1ccc(N)cc1)C1=C(O)C(C(=O)OC)C(C)(C)CC1=O (stereo not given),-,66[fluorescence artefact?],-,-,-
COc1ccc2[nH]c3nc(SCC(=O)NNC(=O)c4ccc(OC)c(OC)c4)nnc3c2c1,-,.,.,.,.
O=C(C1CCN(c2nnc(-n3cccc3)s2)CC1)N1CCN(Cc2ccc3c(c2)OCO3)CC1,.,-,-,-,-
Cc1ccc2c(c1)c1c3n2CC(=C2C(=O)OC(C)(C)OC2=O)NC3CCC1 (stereo not given),-,54.2[fluorescence artefact?],-,-,-
CC(=O)c1ccc(NC2=C(N3CCOCC3)C(=O)c3ccccc3C2=O)cc1,-,.,.,.,.
SMILES,FAK blocker,ERb coact inh,ERa SRC1 inh,Smad3 inh,ERa coact pot
CC(=Nc1ccccc1C)C1=C(O)CSC1=O,-,-,-,-,-
Clc1cccc(-c2nn3c(-c4cccc(Cl)c4)nnc3s2)c1,.,-,-,-,296
CCCCn1c(NC(C)=O)c(C#N)c2nc3ccccc3nc21,-,-,-,-,-
Cn1c(=O)oc2ccc(C(=O)CSc3nnnn3-c3ccccc3)cc21,-,-,-,-,283.6[fluorescence artefact?]
N=c1c(C(=O)NCc2ccc3c(c2)OCO3)cc2c(=O)n3ccccc3nc2n1Cc1cccnc1,.,57,92[fluorescence artefact?],-,-
O=C1C(O)CC2c3ccccc3CC3(CCCC3)N12 (stereo not given),-,-,-,-,235
Cc1cc(NC(=O)c2cc(-c3cccc(Cl)c3)on2)no1,-,-,-,-,-
Cc1cccc2sc(NC(=O)C3CCCO3)nc12 (stereo not given),-,-,-,-,-
c1cc(CSSCc2ccncc2)ccn1,.,.,.,-,.
CN(C)CCCn1cnc2cc(Cl)c(Cl)cc21,.,.,.,-,.
CCC1(C)Cc2c(sc3c2c(=O)n(C)c2nnc(SCc4ccc5c(c4)OCO5)n32)CO1 (stereo not given),-,69.4[fluorescence artefact?],87.2[fluorescence artefact?],-,-
Cc1ccc2c(=O)cc(C(F)F)oc2c1,-,-,55[fluorescence artefact?],-,-
O=C(O)c1cccc(Nc2nc(N3CCOCC3)nc(N3CCOCC3)n2)c1,-,-,-,-,626[fluorescence artefact?]
CCS(=O)(=O)Nc1ccc(C(=O)CC2(O)C(=O)Nc3ccccc32)cc1 (stereo not given),-,-,-,-,219[fluorescence artefact?]
COc1ccc(NC(=O)C2CCN(c3cc(-c4ccccc4)nc4ncnn34)CC2)cc1OC,-,-,-,-,-
CCOCC(=O)Nc1cccc(C(=O)OCC)c1,-,-,60,-,-
O=C1CN2CCN(CC2)CC(=O)Nc2ccc(cc2)S(=O)(=O)c2ccc(cc2)NC(=O)CN2CCN(CC2)CC(=O)Nc2ccc(cc2)S(=O)(=O)c2ccc(cc2)N1,.,.,.,-,.
O[C@@H](c1cc([C@@]23C[C@H]4CC[C@@H]2C[C@H](C4)C3)nc2c(Cl)cc(Cl)cc12)[C@@H]1CCCCN1,.,.,.,-,.
CCC(=O)Oc1ccc(-c2cnc3ccccc3n2)cc1,-,.,.,.,.
O=C1CCCC2=C1C(c1ccc(Cl)cc1)N1C(=O)CCSC1=N2 (stereo not given),-,-,-,-,-
CC(C)=N[C@H](C(=O)O)C(C)(C)S,.,.,.,-,.
CCOc1ccc(OCC)c(NC(=O)CSc2nc3ccccc3c(=O)n2C)c1,-,-,50[fluorescence artefact?],-,-
CN(C)c1ccc(O)c2c1CC1CC3[C@@H](N(C)C)C(=O)C(C(N)=O)=C(O)[C@]3(O)C(=O)C1=C2O (stereo not given in full),.,99.7[fluorescence artefact?],98.1[fluorescence artefact?],54.7[fluorescence artefact?],-
O=S(=O)(O)c1cc(N=[N+]([O-])c2cc(S(=O)(=O)O)c3ccccc3c2)cc2ccccc12,.,.,.,-,.
COc1ccc(Cn2c(=O)[nH]c3cc(C(=O)NCc4ccc5c(c4)OCO5)ccc3c2=O)cc1,-,-,51,-,-
SMILES,FAK blocker,ERb coact inh,ERa SRC1 inh,Smad3 inh,ERa coact pot
N#Cc1cc(-c2ccc(Cl)cc2)cnc1Sc1ccc(F)cc1,-,.,.,.,.
CCCCCCc1nc2c(=O)[nH]c3ccccc3c2o1,.,-,-,-,248.9[fluorescence artefact?]
Nc1cc2c(nc3c4ccccc4c(N)cc3[n+]2-c2cccc3ccccc23)c2ccccc12 (tested in a mixture with another compound),.,.,.,-,.
O=C(COC(=O)c1ccc(S(=O)(=O)Nc2ccccc2)cc1)NCc1ccco1,-,.,.,.,.
COc1ccc(OCc2nnc(SCC(=O)O)n2N)cc1,-,-,-,-,-
O=C(O)C(Cc1ccccc1-c1ccccc1)C(=O)O,.,.,.,-,.
COc1ccc(-c2nnc(SC(C)C(=O)Nc3nccs3)n2Cc2ccccc2)cc1OC (stereo not given),-,-,-,-,-
CCC(C)C(NC(=O)C1CCC(C)CC1)C(=O)Nc1cc(OC)ccc1OC (stereo not given),-,-,-,-,-
O=C/C(=C\Nc1ccc(Cl)cn1)c1nc2ccccc2o1,-,-,54[fluorescence artefact?],-,-
